The nature of assay [1]: lowers stimulated NF-kB luciferase signal in Jurkat – cell-based, luminescence, single concentration, T-cell NF-kB inhibitor project, confirmation (AID 435020;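 active means inhibition reaching about 45% at 4 µM in either replicate, limit read from the data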;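 further: plate controls were PMA/ionomycin stimulated DMSO wells for no effect and unstimulated DMSO wells for full effect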). Conditions: PMA/ionomycin-induced, 16 h, at 4 µM, stronger effect = higher value.
Assay [2] is described as follows: PPC-1 cell viability loss – ATP content luminescence, cytotoxicity control for TRAIL apoptosis potentiator project, confirmation (AID 1447;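 active means reconfirmed compounds whose average cytotoxicity reaches 50% or more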;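 further: 0% = DMSO-treated cells and 100% = wells holding medium but no cells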). Conditions: PPC-1 viability, ATPlite luminescence, overnight; at 5 µM; stronger effect = higher value. (In general: In ATP-based viability assays light output follows the ATP content of the culture.)
Assay [3] deals with Sentrin-specific protease 8 (Homo sapiens) (UniProt Q96LD8). Briefly: human SENP8 peptidase blockers, hit retest – biochemical, luminescence, single concentration, confirmation (AID 488912;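 active means mean inhibition across replicates above about 50%, limit read from the data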). The note with it: Recombinant SENP8, Z-RLRGG-aminoluciferin luminescence, 60 min; at 12.5 µM; stronger effect = higher value.
Assay [4] deals with Sentrin-specific protease 6 (Homo sapiens) (UniProt Q9GZR1). As to the kind of experiment: inhibition of human SENP6 catalytic domain – biochemical, luminescence, single concentration, confirmation (AID 488915). The note with it: recombinant SENP6, Z-RLRGG-aminoluciferin luminescence; at 12.5 µM; stronger effect = higher value.
For assay [5], the target named is Sentrin-specific protease 7 (Homo sapiens) (UniProt Q9BQF6). Briefly: human SENP7 peptidase blockers, hit retest – biochemical, luminescence, single concentration, confirmation (AID 488917). Conditions: recombinant SENP7, Z-RLRGG-aminoluciferin luminescence, 40 min; at 12.5 µM; stronger effect = higher value.
The target in another assay is Caspase-3 (Homo sapiens) (UniProt P42574). Briefly: human caspase-3 activity blockade, out-of-family – biochemical, single concentration, selectivity assay for SENP inhibitor project, confirmation (AID 488918;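 active means mean inhibition above about 50%, limit read from the data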;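 further: plate controls were enzyme with DMSO for no effect and wells without caspase-3 for full effect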). Conditions: purified caspase-3, Z-DEVD-aminoluciferin luminescence, 60 min; at 12.5 µM; stronger effect = higher value.
Assay [6] is described as follows: Ultra-Glo luciferase signal interference – biochemical, single concentration, SENP8 reaction pre-completed, artefact control for SENP inhibitor project, confirmation (AID 488919;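 active means mean inhibition above about 50% when retested at one dose, limit read from the data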;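 further: plate controls were DMSO wells with completed reaction for no effect and substrate without enzyme for full effect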). The note with it: Pre-incubated SENP8/Z-RLRGG-aminoluciferin, luciferase luminescence interference; at 12.5 µM; stronger effect = higher value.
Assay [7] concerns the target Tumor necrosis factor receptor superfamily member 10B (Homo sapiens) (UniProt O14763). As to the kind of experiment: viability loss of caspase-8 NB7 cells with TRAIL – with/without TRAIL, luminescence panel, confirmation (AID 651596; in the data active means activity above about 50%). The note with it: NB7 neuroblastoma + caspase-8, TRAIL sensitization, NB7 Caspase-8, with TRAIL, mean of runs, at 10 µM, stronger effect = higher value.

Assay in assay [8]: as above
Conditions: NB7 neuroblastoma + caspase-8, without TRAIL, NB7 Caspase-8, without TRAIL, mean of runs, at 10 µM.

A short description of assay [9]: inhibition of PEG-3 promoter luciferase signal – cell-based, HeLa, luciferase reporter, single concentration, confirmation (AID 602417;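 active means at 20 µM dose, 40% or more inhibition averaged across four replicates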). Conditions: HeLa PEG-Prom luciferase reporter, luminescence, overnight; at 20 µM; stronger effect = higher value. Background: A reporter such as luciferase makes a cellular process visible.
Assay [10] concerns the target COP9 signalosome complex subunit 5 (Homo sapiens) (UniProt Q92905). As to the kind of experiment: blockers of CSN-driven cullin deneddylation – biochemical, fluorescence polarization, single concentration, SCF-Nedd8OG substrate, confirmation (AID 720654; in the data active means inhibition above about 50%;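 further: 0% = DMSO with enzyme and 100% = no enzyme wells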). Conditions: Csn5 deneddylation of SCF-Nedd8OG, 90 min, at 16.6 µM, stronger effect = higher value. (In general: In fluorescence polarisation assays a small probe gives low polarisation when free and higher when bound to something large.)

Assay [11] concerns the target 72 kDa type IV collagenase (Homo sapiens) (UniProt P08253). As to the kind of experiment: human MMP-2 inhibitors, single-point check – biochemical, fluorescence, single concentration, counter-screen for CSN deneddylation inhibitor project, confirmation (AID 720655;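 active means corrected plate-normalized z-score of 5 or more, or -5 or less, or inhibition of 15% or more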;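 further: plate controls were DMSO wells with enzyme for no effect and buffer wells lacking MMP-2 for full effect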). The note with it: recombinant MMP-2, FRET substrate fluorescence, 60 min; at 16.6 µM.
Another assay has as its target Prothrombin (Bos taurus) (UniProt P00735). Briefly: thrombin cleavage blockers, FP readout – biochemical, fluorescence polarization, single concentration, counter-screen for CSN deneddylation inhibitor project, confirmation (AID 720656;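 active means inhibition at or above a set limit, with a fluorescence interference ratio between 0.5 and a set maximum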). Conditions: bovine thrombin cleavage of Ub4-pepOG, at 16.6 µM, stronger effect = higher value.
The target in assay [12] is PEG-3 (UniProt Q6IN02). Briefly: inhibition of PEG-3 promoter-driven reporter – cell-based, HeLa, luciferase, CREF/GAPDH counter-screen panel, dose response (AID 624167). Conditions: CREF/GAPDH counter-screens; HeLa PEG-Prom luciferase reporter, overnight, run 1, dose range 1, at 100 µM (top of the series) unless noted.
Assay [13] has as its target PEG-3 (UniProt Q6IN02). The assay is described as above. The note with it: CREF/GAPDH counter-screens; HeLa PEG-Prom luciferase reporter, overnight, run 2, dose range 1, at 100 µM (top of the series) unless noted.
Assay [14] relates to Rat fibroblasts (CREF). The description is as above. Conditions: CREF/GAPDH counter-screens; run 1, dose range 1, at 100 µM (top of the series).
Assay [15] deals with Rat fibroblasts (CREF). The description is as above. Conditions: CREF/GAPDH counter-screens; run 2, dose range 1, at 100 µM (top of the series).

This is one part of the list. Activity calls are given as the source filed them.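 How the source made its calls, unless noted: active means mean inhibition above about 50% in the one-dose retest (limit read from the data); inactive means the rest.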

Sentrin-specific protease 7 (Homo sapiens), sequence (Q9BQF6 706-1050 limits assumed): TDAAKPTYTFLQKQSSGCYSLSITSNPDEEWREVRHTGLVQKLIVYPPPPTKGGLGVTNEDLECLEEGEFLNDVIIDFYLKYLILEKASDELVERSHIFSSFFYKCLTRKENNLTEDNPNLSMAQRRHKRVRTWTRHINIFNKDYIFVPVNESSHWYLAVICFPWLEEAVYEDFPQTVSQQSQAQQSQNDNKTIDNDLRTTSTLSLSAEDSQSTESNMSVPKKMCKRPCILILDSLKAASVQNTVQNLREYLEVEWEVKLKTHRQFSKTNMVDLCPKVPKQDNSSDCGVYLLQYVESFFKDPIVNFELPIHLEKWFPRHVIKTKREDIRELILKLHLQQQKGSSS
Sentrin-specific protease 6 (Homo sapiens), sequence (Q9GZR1 628-1112 limits assumed): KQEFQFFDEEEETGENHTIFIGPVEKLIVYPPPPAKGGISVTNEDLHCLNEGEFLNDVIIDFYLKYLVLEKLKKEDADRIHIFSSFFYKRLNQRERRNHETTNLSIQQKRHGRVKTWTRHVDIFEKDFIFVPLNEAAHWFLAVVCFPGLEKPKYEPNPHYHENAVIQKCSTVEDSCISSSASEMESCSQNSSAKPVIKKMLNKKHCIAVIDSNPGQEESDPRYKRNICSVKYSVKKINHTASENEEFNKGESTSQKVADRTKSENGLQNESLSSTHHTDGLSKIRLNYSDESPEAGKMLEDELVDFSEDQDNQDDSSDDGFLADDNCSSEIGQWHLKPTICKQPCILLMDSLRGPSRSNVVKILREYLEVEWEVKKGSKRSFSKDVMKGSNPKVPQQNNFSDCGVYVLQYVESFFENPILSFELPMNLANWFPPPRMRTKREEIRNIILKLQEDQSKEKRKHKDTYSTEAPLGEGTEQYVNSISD
Caspase-3 (Homo sapiens), sequence (P42574 28-227 limits assumed): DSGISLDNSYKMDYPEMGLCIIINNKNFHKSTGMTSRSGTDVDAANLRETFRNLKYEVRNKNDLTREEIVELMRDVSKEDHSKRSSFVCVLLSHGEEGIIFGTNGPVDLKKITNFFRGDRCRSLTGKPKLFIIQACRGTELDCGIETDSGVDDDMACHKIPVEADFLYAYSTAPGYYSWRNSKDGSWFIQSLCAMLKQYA
Sentrin-specific protease 8 (Homo sapiens), sequence (Q96LD8 whole entry, looked up, the tested form may be a part): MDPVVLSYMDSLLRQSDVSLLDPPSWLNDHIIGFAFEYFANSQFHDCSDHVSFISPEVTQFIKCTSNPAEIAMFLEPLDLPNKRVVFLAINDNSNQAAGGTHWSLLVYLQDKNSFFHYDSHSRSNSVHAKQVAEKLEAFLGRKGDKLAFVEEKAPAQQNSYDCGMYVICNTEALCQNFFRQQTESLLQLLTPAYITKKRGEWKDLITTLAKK
Tumor necrosis factor receptor superfamily member 10B (Homo sapiens), sequence (O14763 whole entry, looked up): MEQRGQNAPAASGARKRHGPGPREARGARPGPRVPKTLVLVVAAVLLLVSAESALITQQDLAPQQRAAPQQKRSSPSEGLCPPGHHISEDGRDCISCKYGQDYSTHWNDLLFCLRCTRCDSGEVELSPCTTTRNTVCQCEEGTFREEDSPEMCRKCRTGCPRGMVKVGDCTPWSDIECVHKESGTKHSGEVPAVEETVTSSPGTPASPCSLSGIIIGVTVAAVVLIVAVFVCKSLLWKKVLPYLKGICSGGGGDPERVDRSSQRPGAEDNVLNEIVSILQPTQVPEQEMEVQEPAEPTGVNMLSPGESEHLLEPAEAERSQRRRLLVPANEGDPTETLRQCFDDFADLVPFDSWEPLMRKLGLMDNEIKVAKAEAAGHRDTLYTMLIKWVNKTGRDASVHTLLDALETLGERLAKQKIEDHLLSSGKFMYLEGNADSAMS
PEG-3, sequence (Q6IN02 whole entry, looked up): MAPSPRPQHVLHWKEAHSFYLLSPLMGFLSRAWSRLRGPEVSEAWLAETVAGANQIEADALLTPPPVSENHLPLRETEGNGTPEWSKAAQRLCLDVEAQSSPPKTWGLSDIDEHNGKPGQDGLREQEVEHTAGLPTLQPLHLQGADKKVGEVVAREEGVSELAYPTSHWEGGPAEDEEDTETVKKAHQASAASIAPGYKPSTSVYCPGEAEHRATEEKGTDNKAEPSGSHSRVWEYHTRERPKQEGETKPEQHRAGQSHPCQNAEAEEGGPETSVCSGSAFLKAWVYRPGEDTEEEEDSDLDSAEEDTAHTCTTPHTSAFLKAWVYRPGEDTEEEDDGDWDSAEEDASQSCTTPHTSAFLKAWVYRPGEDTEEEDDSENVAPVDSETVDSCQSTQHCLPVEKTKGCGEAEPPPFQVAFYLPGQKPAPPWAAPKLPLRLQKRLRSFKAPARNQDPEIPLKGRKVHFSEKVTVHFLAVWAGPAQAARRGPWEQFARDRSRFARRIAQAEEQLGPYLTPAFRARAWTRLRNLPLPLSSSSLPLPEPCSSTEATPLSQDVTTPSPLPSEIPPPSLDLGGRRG
COP9 signalosome complex subunit 5 (Homo sapiens), sequence (Q92905 whole entry, looked up, one chain of several): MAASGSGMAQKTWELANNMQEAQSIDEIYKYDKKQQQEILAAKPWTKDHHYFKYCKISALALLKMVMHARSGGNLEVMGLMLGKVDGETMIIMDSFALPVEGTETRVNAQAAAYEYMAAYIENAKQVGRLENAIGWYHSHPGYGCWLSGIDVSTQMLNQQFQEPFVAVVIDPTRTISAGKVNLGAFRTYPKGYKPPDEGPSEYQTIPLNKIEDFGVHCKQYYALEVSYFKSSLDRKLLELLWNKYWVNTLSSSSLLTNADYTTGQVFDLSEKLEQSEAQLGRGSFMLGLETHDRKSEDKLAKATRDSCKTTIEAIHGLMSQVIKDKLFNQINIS
72 kDa type IV collagenase (Homo sapiens), sequence (P08253 whole entry, looked up): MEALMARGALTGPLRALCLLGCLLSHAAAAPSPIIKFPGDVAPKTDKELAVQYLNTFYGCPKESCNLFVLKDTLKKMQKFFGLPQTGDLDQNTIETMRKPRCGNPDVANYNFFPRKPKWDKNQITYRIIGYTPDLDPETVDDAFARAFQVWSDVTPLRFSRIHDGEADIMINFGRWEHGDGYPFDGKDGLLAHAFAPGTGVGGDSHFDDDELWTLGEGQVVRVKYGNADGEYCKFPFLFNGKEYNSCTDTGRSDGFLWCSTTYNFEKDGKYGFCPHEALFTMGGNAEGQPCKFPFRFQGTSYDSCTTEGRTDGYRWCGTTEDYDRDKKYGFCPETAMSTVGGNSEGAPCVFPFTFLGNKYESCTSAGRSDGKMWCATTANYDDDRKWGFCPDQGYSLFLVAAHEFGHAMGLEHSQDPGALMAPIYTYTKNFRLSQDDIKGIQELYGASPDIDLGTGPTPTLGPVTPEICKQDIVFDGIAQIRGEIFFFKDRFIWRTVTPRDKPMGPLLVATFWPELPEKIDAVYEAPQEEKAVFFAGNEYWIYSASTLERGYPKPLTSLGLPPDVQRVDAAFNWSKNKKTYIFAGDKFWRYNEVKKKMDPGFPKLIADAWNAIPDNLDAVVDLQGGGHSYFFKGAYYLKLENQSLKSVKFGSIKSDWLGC
Prothrombin (Bos taurus), sequence (P00735 whole entry, looked up): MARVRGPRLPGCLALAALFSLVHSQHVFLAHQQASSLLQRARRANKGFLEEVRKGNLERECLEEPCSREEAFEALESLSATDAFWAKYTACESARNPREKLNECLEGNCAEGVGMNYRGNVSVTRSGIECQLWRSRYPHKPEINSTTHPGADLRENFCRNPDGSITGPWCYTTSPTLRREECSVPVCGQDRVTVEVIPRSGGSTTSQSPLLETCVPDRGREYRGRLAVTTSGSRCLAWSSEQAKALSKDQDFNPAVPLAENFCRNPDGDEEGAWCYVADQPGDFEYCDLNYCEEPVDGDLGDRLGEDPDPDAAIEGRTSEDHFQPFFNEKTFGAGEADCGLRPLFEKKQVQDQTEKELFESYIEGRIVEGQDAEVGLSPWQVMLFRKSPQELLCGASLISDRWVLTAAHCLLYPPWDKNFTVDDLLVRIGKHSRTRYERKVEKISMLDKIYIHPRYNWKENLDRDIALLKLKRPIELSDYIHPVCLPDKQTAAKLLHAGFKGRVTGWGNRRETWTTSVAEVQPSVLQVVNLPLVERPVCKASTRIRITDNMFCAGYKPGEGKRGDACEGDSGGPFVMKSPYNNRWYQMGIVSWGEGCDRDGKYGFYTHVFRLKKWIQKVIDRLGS

Usually inhibition stands for the change of the read-out against control, counted positive when it falls. Take `CCOc1ccc(NC(=O)c2ccc(NC(=O)COC(=O)c3ccc(NC(=O)CC#N)cc3)cc2)cc1`: in assay [1], the inhibition was -36.5% (inactive).
With `O=C(Oc1ccc(-c2nc(-c3ccccn3)no2)cc1)c1ccccc1`, the cytotoxicity in assay [2] was 44.9% (inactive). The inhibition is 4.5% (inactive) in assay [3]; 23.1% (inactive) in assay [4]; 2.6% (inactive) in [5]; 14.5% (inactive) in the assay with Caspase-3 (Homo sapiens); 2.6% (inactive) in assay [6].
On to `Oc1cccc(/C=N/Nc2ccc(Cl)nn2)c1O`, for which the inhibition in [1] was 0.85% (inactive).
Turning to `CCCC(=O)Nc1nc2ccc(NC(=O)c3c(F)c(F)c(OC)c(F)c3F)cc2s1`, the inhibition in assay [1] is 40.9% (active).
With `Cn1c(-c2ccco2)nc2cc3ccccc3cc21`, the cytotoxicity in assay [2] is 89.1% (active). The inhibition in assay [3] was 3.5% (inactive); in assay [4], 99.6% (active); in assay [5], 103% (active); in the assay with Caspase-3 (Homo sapiens), 98.1% (active); in assay [6] it was 98.1% (active).
For `CC(=O)c1sc(NC(=O)c2ccc(C)cc2)nc1C`, in assay [2], the cytotoxicity was 52.3% (active). In addition, the inhibition in [3] is -24.9% (inactive); in assay [4], -17.1% (inactive); in [5], 3.1% (inactive); with Caspase-3 (Homo sapiens) it was 6% (inactive); in assay [6] it was -5.6% (inactive). Moreover, the activity was 68.5% in [7] and 68.1% in assay [8].
As for `O=C(Nc1ccc2c(c1)OCCO2)C1CCCN(c2ncccn2)C1` (configuration not stated), the inhibition in assay [1] was -110% (inactive).
Regarding `COc1ccc(-c2nc(-c3ccccc3)no2)c(OC)c1`, the cytotoxicity in assay [2] was 69.6% (active). Besides, the inhibition in assay [3] was 97.4% (active); in assay [4], 100% (active); in assay [5], 103% (active); with Caspase-3 (Homo sapiens), 98.1% (active); in assay [6], 98.1% (active). Besides, the figures for the activity in assay [7] and in assay [8] were 82.3% and 80.7%, respectively.
On to `CCC(C)Cn1c(O)cc2nn(-c3nc4ccccc4s3)c(=O)c-2c1C` (configuration not stated), for which the cytotoxicity in [2] was 53.8% (active). Also, the inhibition in assay [9] is 94.5% (active); in [10] it was 102% (active); in assay [11] it was 16% (active); with Prothrombin (Bos taurus) it was -1.66% (inactive); with PEG-3 [12] it was 99%; with PEG-3 [13], 101%. Also, the results for the inhibition in the assay on Rat fibroblasts (CREF) [14] and in the assay on Rat fibroblasts (CREF) [15] were 72.9% and 68.7%, respectively.
For the compound `CCOc1cc(C(=O)N2CCc3cc(OC)c(OC)cc3C2)ccc1OC(F)F`, the inhibition in assay [1] was 57.9% (active).
Same read-out and setting: the figure for `COc1cc2c(cc1OC)CN(C(=O)c1cc(=O)c3ccccc3o1)CC2` is 21.4% (inactive).
On the same count and under the same terms, the figure for `Cn1c(-c2ccc(C(F)(F)F)cc2)cc2onc(-c3ccccc3)c2c1=O` is -121% (inactive).
Take `Cc1csc(SCC(=O)Nc2sccc2C#N)n1`: the inhibition in assay [1] was -98.6% (inactive); in assay [3], 93.1% (active); in assay [4], 96.1% (active); in assay [5], 101% (active); with Caspase-3 (Homo sapiens), 97.1% (active); in [6] it was 94.4% (active).
On to `COc1ccccc1NC(=O)C1=C(C)Nc2nc3ccccc3n2C1c1cccs1` (configuration not stated), for which the inhibition in assay [1] was 42.7% (inactive).
Take `O=C(Nc1ccc(-c2nnc(-c3ccccc3)o2)cc1)C1CCCO1` (configuration not stated): the inhibition in assay [1] is -47.8% (inactive); in assay [3], 28.8% (inactive); in assay [4] it was 21.4% (inactive); in assay [5] it was 38.3% (inactive); in the assay with Caspase-3 (Homo sapiens), 38.8% (inactive); in assay [6], 8.6% (inactive).
